The text below walks through data of the supplement of paper PMC8699584.

Molecules are shown by their SMILES. Counter-ions that a name gives are not always drawn. ± gives the standard deviation of the averaged measurements.

The test system of one test is Molm13. In words: cell viability relative to DMSO control (bortezomib = 0%); higher = less growth inhibition. Particulars: 10 nM; 72 h. An outline of the steps:
(§1)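 Cell viability was assessed by CellTiter-Glo luminescence. Acute myeloid leukemia cells were seeded at 1000 cells per well in 50 µL on a 384-well library of 679 compounds at a single 10 nM dose for 72 h. Per-plate linear regression set DMSO-treated cells at 100% and positive-control-treated cells at 0%.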

The next test deals with Mv4-11. Described as above. Particulars: 10 nM; 72 h. An outline of the steps:
as §1

Turning to `CN1CC[C@H](c2c(O)cc(O)c3c(=O)cc(-c4ccccc4Cl)oc23)[C@H](O)C1` [Flavopiridol (Alvocidib) hydrochloride], the cell viability – broadly, a read-out of living cells in per cent, often relative to untreated cells – in the test with Molm13 worked out at 113.8 ± 0.38%; in the test with Mv4-11 it was 100 ± 3.2%.

For `CC(C)c1ccc2c(c1)CC[C@H]1[C@](C)(CN)CCC[C@]21C` [Leelamine], the cell viability was 96.7 ± 8.5% in the test on Molm13 and 101 ± 9.8% in the test on Mv4-11.

Consider `C[C@]1(O)C[C@@H](c2nc(-c3ccc4ccc(-c5ccccc5)nc4c3)c3c(N)nccn32)C1` [OSI-906 (Linsitinib)], for which the cell viability turned out to be 118 ± 12% in the test on Molm13 and 116 ± 12% in the test on Mv4-11.

For the molecule `O=C1NC(=O)/C(=C/c2ccc3c(c2)OC(F)(F)O3)S1`, the cell viability in the test with Molm13 stood at 102 ± 18%; with Mv4-11 it was 104 ± 34%.

On to `COc1cc(-c2cc(-c3ccc(N4CCNCC4)cc3)cnc2C)cc(OC)c1OC`, for which the results for the cell viability in the test with Molm13 and with Mv4-11 were 111 ± 5.7% and 107 ± 3.6%, respectively.

As to `CNC(=O)CN1CCC(Oc2cc3c(Nc4cccc(Cl)c4F)ncnc3cc2OC)CC1` [AZD8931 (Sapitinib)], the cell viability turned out to be 104 ± 6.3% in the test with Molm13 and 116 ± 4.9% in the test on Mv4-11.

For `O=C1c2cccc(O)c2C(=O)c2c(O)cccc21` [Antrapurol], the cell viability in the test on Molm13 is 112 ± 7.6%; in the test with Mv4-11, 109 ± 3.2%.

In the case of `CN(C)C/C=C/C(=O)Nc1cc2c(Nc3ccc(F)c(Cl)c3)ncnc2cc1O[C@H]1CCOC1` [Afatinib (BIBW2992) Dimaleate], the cell viability was found to be 108 ± 11% with Molm13 and 102 ± 7.5% with Mv4-11.

`C[C@@H]1O[C@@H](OC[C@H]2O[C@@H](Oc3c(-c4ccc(O)c(O)c4)oc4cc(O)cc(O)c4c3=O)[C@H](O)[C@@H](O)[C@@H]2O)[C@H](O)[C@H](O)[C@H]1O` [Rutin]: the results for the cell viability with Molm13 and in the test on Mv4-11 were 103 ± 1.5% and 113.3 ± 0.28%, respectively.

As to `Oc1ccc2c(c1)OCO2` [Sesamol], the cell viability with Molm13 came out at 103 ± 1.4%; in the test on Mv4-11, 113.6 ± 0.84%.

Turning to `COc1cc2ncnc(Nc3ccc(F)c(Cl)c3)c2cc1OCCCN1CCOCC1` [Gefitinib (ZD1839)], the cell viability with Molm13 is 110 ± 23%; in the test with Mv4-11, 116 ± 1.7%.

On to `O=C(NCCO)c1cccc(-c2cc(Nc3ccc(OC(F)(F)F)cc3)ncn2)c1`, for which the cell viability with Molm13 turned out to be 98.72 ± 0.31%; in the test with Mv4-11, 107 ± 3.3%.

Regarding `C=CC(=O)Nc1cccc(Nc2nc(Nc3ccc(N4CCN(C(C)=O)CC4)cc3OC)ncc2C(F)(F)F)c1` [Rociletinib (CO-1686, AVL-301)], the cell viability worked out at 108 ± 10% in the test on Molm13 and 110 ± 1.6% in the test on Mv4-11.

With `COc1cc(OC2CCN(C)CC2)ccc1Nc1ncc2c(n1)n(C1CCCC1)c(=O)n2C`, the cell viability worked out at 107 ± 7.8% in the test on Molm13 and 104.1 ± 0.45% in the test with Mv4-11.

Take `O=C(c1ccc(/C=C/c2n[nH]c3ccccc23)cc1)N1CCNCC1`: the cell viability was found to be 104 ± 4.2% in the test with Molm13 and 92.9 ± 17% with Mv4-11.

With `NC(=O)c1ccc(-c2nc(-c3ccccn3)c(-c3ccc4c(c3)OCO4)[nH]2)cc1`, the results for the cell viability in the test on Molm13 and in the test with Mv4-11 were 105 ± 16% and 107 ± 20%, respectively.

For `Cc1cn(-c2cc(NC(=O)c3ccc(C)c(Nc4nccc(-c5cccnc5)n4)c3)cc(C(F)(F)F)c2)cn1` [Nilotinib (AMN-107)], the results for the cell viability in the test on Molm13 and in the test on Mv4-11 were 108 ± 9% and 112 ± 16%, respectively.

In the case of `CCN1CCN(Cc2ccc(-c3cc4c(N[C@H](C)c5ccccc5)ncnc4[nH]3)cc2)CC1`, the cell viability with Molm13 was 100 ± 17%; in the test on Mv4-11, 109 ± 18%.

For `Nc1nc2cc(-c3ccc4ncc(C(=O)N5CCOCC5)n4c3)ccc2o1`, the cell viability came out at 98.5 ± 2.2% in the test on Molm13 and 105 ± 16% with Mv4-11.

For `CCOc1ccn(-c2ccc(F)cc2)c(=O)c1C(=O)Nc1ccc(Oc2ccnc(N)c2Cl)c(F)c1`, the cell viability in the test with Molm13 came out at 102.7 ± 0.96%; in the test with Mv4-11, 114 ± 7%.

Consider `COc1cc(Nc2ncc(F)c(Nc3ccc4c(n3)NC(=O)C(C)(C)O4)n2)cc(OC)c1OC` [R406 free base], for which the cell viability with Molm13 was 101.7 ± 0.97%; in the test on Mv4-11, 105 ± 1.6%.

As to `COc1ccc(-c2oc3c(CC=C(C)C)c(O)cc(O)c3c(=O)c2O)cc1` [Icaritin], the cell viability in the test on Molm13 came out at 117 ± 8.4%; in the test on Mv4-11, 118 ± 1.5%.
